Test results: the supplement of paper PMC10849652
Of roughly 7,900 targets only a part is listed; those with a hit were picked by preference. About 0.6% of all pairs of compound and target were hits.

Compound: CC1=C(C=C(C=C1)NC(=O)C2=CC(=CC=C2)N(C)C)NC(=O)C3=CC=C(C=C3)O
Assay: log2 fold change, soluble protein after heating vs DMSO (PISA); higher = thermal stabilisation; K562 cells, 10 uM, 30 min; active = over 0.2 and 3.5 SD of the protein, either way, in both replicates (recomputed)
Procedure, shortened: (§1)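 Values are thermal stability changes relative to control samples and are taken from duplicates. They are stated as log2 fold changes. Before quantification by TMTpro 16plex LC-MS/MS with equalised channel sums, K562 cells at 2×10^6 cells/mL were treated with 10 μM compound for 30 min, heated in aliquots for 3 min across 48°C-58°C, pooled, extracted in PBS with 0.5% NP-40 at 4°C, and centrifuged at 21,000xg for 90 min to give the soluble supernatant.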

Sequence of UniProt P06737 (P06737 whole entry, looked up): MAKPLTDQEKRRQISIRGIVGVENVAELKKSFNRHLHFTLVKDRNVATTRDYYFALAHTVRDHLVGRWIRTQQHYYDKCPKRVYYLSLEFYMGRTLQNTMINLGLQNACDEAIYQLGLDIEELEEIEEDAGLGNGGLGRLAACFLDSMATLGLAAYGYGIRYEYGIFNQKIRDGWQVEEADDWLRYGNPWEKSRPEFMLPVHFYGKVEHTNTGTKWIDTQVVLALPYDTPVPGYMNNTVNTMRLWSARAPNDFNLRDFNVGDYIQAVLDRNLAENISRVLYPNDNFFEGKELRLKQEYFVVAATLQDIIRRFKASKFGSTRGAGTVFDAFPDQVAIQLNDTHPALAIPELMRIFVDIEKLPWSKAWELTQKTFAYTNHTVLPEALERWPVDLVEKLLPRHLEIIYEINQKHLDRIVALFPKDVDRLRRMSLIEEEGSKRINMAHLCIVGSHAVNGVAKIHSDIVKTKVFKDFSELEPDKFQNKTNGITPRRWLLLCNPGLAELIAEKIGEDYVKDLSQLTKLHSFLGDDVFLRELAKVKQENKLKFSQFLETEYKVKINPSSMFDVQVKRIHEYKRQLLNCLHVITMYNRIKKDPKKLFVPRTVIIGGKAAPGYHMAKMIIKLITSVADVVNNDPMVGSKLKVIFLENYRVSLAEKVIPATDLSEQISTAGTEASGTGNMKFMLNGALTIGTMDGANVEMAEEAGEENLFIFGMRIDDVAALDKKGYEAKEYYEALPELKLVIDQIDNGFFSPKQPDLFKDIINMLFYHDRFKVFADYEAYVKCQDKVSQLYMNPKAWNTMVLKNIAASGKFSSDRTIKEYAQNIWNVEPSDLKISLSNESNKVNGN
Sequence of UniProt Q13200 (Q13200 whole entry, looked up): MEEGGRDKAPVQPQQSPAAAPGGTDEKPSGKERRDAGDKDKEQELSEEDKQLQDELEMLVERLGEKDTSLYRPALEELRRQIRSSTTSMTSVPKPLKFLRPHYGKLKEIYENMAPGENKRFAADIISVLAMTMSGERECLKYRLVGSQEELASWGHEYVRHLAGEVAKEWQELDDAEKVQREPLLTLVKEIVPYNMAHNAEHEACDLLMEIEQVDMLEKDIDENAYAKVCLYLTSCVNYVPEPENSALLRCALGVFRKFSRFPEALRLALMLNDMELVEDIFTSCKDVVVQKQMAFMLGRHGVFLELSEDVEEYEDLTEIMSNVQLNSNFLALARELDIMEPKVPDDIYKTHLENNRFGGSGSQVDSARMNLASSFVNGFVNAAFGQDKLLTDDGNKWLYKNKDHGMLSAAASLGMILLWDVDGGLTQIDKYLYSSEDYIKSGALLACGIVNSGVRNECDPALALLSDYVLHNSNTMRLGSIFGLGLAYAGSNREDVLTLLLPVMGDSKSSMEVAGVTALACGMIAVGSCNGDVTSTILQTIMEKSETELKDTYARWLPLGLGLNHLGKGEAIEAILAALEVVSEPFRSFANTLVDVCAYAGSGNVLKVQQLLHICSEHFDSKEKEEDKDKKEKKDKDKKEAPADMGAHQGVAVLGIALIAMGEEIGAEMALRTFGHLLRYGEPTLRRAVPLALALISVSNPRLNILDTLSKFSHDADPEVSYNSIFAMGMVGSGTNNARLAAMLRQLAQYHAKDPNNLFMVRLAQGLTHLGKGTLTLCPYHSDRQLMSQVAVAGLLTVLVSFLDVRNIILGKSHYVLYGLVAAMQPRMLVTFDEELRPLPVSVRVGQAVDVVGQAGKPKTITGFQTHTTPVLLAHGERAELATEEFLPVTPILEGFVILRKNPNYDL
Sequence of UniProt P15735 (P15735 whole entry, looked up): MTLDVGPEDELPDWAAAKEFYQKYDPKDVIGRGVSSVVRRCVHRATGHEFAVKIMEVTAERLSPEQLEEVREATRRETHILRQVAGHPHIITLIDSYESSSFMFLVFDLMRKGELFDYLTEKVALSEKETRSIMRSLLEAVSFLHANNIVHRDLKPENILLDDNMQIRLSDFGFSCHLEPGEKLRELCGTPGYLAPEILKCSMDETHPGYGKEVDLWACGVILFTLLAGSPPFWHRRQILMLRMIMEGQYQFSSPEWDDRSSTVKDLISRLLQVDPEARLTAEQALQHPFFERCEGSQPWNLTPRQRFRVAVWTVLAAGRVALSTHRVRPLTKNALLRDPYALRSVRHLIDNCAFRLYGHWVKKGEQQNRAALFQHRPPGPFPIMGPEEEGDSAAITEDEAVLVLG
Sequence of UniProt Q10713 (Q10713 whole entry, looked up): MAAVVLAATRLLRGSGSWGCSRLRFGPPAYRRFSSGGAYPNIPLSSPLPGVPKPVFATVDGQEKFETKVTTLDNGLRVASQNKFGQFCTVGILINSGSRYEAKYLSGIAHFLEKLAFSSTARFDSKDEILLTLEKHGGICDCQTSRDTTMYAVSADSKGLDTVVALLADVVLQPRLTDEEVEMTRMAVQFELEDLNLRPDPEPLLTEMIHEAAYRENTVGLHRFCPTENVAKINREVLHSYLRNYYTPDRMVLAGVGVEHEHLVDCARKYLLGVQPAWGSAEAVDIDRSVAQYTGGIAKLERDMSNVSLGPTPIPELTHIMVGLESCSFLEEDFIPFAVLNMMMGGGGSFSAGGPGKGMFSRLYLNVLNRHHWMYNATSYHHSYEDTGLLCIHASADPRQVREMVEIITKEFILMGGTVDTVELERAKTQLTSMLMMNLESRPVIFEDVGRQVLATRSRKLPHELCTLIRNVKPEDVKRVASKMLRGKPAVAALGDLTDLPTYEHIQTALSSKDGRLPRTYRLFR
Sequence of UniProt Q99541 (Q99541 whole entry, looked up): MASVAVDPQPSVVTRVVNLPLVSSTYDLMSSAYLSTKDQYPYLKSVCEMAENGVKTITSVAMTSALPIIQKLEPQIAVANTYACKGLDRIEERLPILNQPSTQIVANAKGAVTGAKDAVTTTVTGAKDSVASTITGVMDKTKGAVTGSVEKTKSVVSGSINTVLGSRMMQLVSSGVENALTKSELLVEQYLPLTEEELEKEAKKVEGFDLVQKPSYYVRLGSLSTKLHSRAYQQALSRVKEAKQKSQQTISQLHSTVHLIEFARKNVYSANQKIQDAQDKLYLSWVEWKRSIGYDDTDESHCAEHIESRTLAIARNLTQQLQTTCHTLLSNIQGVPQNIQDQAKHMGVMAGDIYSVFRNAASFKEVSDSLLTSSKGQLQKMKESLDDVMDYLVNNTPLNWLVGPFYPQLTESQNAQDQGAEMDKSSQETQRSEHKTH
Sequence of UniProt Q01970 (Q01970 whole entry, looked up): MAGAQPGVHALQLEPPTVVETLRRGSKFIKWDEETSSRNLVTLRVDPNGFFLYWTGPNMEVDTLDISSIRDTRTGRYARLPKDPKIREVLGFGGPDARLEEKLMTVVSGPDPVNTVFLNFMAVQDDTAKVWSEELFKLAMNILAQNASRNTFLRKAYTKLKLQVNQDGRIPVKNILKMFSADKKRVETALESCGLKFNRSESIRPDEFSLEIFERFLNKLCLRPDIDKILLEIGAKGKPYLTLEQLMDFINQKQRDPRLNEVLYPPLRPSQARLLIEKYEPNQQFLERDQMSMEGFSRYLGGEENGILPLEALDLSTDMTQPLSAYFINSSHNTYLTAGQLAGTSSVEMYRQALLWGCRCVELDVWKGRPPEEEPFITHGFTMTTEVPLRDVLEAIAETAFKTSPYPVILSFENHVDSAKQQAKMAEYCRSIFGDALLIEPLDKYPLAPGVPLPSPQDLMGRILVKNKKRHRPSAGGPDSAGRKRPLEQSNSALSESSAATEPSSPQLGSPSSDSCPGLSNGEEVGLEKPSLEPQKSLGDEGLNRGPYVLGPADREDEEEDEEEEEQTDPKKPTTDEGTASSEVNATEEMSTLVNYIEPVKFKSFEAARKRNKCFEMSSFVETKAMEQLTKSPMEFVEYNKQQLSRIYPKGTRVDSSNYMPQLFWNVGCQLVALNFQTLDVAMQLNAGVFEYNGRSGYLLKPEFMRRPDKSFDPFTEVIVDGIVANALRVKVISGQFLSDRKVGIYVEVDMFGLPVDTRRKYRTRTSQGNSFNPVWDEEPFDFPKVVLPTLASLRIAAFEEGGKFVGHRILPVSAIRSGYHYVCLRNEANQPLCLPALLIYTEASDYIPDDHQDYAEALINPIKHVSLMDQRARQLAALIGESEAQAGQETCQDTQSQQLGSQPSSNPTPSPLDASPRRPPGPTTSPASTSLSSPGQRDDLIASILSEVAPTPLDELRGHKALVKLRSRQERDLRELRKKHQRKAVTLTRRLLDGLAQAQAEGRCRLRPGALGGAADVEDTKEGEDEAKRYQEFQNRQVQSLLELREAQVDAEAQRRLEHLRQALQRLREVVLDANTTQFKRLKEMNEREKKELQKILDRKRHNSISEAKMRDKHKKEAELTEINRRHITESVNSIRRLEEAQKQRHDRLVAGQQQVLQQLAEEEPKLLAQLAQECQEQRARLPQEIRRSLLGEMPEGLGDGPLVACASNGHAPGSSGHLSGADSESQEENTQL
Sequence of UniProt Q9Y5Y5 (Q9Y5Y5 whole entry, looked up): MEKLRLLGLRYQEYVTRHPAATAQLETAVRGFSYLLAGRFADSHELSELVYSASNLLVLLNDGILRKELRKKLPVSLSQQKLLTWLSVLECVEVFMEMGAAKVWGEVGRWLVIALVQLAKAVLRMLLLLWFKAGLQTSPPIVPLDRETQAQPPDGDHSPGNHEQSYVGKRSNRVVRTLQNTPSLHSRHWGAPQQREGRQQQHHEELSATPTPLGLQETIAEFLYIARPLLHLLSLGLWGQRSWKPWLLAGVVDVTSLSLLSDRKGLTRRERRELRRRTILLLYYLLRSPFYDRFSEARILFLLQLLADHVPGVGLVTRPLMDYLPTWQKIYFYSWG
Sequence of UniProt Q96A00 (Q96A00 whole entry, looked up): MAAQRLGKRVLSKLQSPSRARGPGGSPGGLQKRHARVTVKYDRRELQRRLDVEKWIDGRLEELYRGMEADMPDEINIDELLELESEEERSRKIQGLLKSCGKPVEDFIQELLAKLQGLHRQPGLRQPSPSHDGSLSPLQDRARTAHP
Sequence of UniProt Q93096 (Q93096 whole entry, looked up): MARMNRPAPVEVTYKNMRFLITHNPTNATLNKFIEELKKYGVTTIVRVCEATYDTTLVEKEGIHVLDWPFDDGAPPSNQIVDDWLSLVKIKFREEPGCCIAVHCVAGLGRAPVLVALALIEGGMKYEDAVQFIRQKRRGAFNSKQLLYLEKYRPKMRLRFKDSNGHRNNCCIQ

Target	log2 fold change
POLR2M (UniProt P0CAP2)	-0.014 (inactive)
PCID2 (UniProt Q5JVF3)	-0.026 (inactive)
PMPCA (UniProt Q10713)	-0.049 (inactive)
POLA1 (UniProt P09884)	-0.029 (inactive)
PDE2A (UniProt O00408)	0.007 (inactive)
PDCD4 (UniProt Q53EL6)	-0.043 (inactive)
PURA (UniProt Q00577)	0.032 (inactive)
PPP1R14A (UniProt Q96A00)	-0.04 (inactive)
PMM2 (UniProt O15305)	0.021 (inactive)
PTRH2 (UniProt Q9Y3E5)	-0.007 (inactive)
PPP2R5E (UniProt Q16537)	-0.065 (inactive)
PFAS (UniProt O15067)	-0.119 (inactive)
PPP2R5A (UniProt Q15172)	-0.039 (inactive)
PHKG2 (UniProt P15735)	-0.007 (inactive)
PKM (UniProt P14618)	-0.005 (inactive)
PSMD12 (UniProt O00232)	-0.004 (inactive)
PRKAR1B (UniProt P31321)	-0.019 (inactive)
POLR2K (UniProt P53803)	0.065 (inactive)
PLCB3 (UniProt Q01970)	-0.04 (inactive)

Target	log2 fold change
PLIN2 (UniProt Q99541)	0.018 (inactive)
POTEI (UniProt P0CG38)	-0.035 (inactive)
PTP4A1 (UniProt Q93096)	-0.005 (inactive)
PI4K2A (UniProt Q9BTU6)	-0.02 (inactive)
POLR3K (UniProt Q9Y2Y1)	0.098 (inactive)
PEX16 isoform 2 (UniProt Q9Y5Y5)	0.038 (inactive)
PIGT (UniProt Q969N2)	-0.005 (inactive)
PRKAA1 isoform 2 (UniProt Q13131)	0.001 (inactive)
PTRHD1 (UniProt Q6GMV3)	-0.098 (inactive)
PPIL2 (UniProt Q13356)	-0.084 (inactive)
PEX13 (UniProt Q92968)	-0.101 (inactive)
PSMD2 (UniProt Q13200)	0.012 (inactive)
PPID (UniProt Q08752)	-0.047 (inactive)
POLD1 (UniProt P28340)	-0.028 (inactive)
PDCD2L (UniProt Q9BRP1)	-0.104 (inactive)
PRKAB1 (UniProt Q9Y478)	0.026 (inactive)
PSMD7 (UniProt P51665)	-0.005 (inactive)
PYGL (UniProt P06737)	0.011 (inactive)

Compound: CC1=CC=C(C=C1)SC2=C3C=C(SC3=CN=C2)C(=O)N
Assay: as above
Procedure, shortened: as §1

Target	log2 fold change
POLR2M (UniProt P0CAP2)	0.027 (inactive)
PCID2 (UniProt Q5JVF3)	-0.066 (inactive)
PMPCA (UniProt Q10713)	0.014 (inactive)
POLA1 (UniProt P09884)	-0.003 (inactive)
PDE2A (UniProt O00408)	0.041 (inactive)
PDCD4 (UniProt Q53EL6)	0.012 (inactive)
PURA (UniProt Q00577)	-0.101 (inactive)
PPP1R14A (UniProt Q96A00)	0.004 (inactive)
PMM2 (UniProt O15305)	-0.014 (inactive)
PTRH2 (UniProt Q9Y3E5)	0.032 (inactive)
PPP2R5E (UniProt Q16537)	-0.023 (inactive)
PFAS (UniProt O15067)	0.172 (inactive)
PPP2R5A (UniProt Q15172)	0.032 (inactive)
PHKG2 (UniProt P15735)	-0.083 (inactive)
PKM (UniProt P14618)	0.001 (inactive)
PSMD12 (UniProt O00232)	-0.005 (inactive)
PRKAR1B (UniProt P31321)	0.004 (inactive)
POLR2K (UniProt P53803)	0.056 (inactive)
PLCB3 (UniProt Q01970)	0.021 (inactive)

Target	log2 fold change
PLIN2 (UniProt Q99541)	0.109 (inactive)
POTEI (UniProt P0CG38)	-0.012 (inactive)
PTP4A1 (UniProt Q93096)	0.023 (inactive)
PI4K2A (UniProt Q9BTU6)	0.004 (inactive)
POLR3K (UniProt Q9Y2Y1)	0 (inactive)
PEX16 isoform 2 (UniProt Q9Y5Y5)	0.083 (inactive)
PIGT (UniProt Q969N2)	0.02 (inactive)
PRKAA1 isoform 2 (UniProt Q13131)	-0.001 (inactive)
PTRHD1 (UniProt Q6GMV3)	0.017 (inactive)
PPIL2 (UniProt Q13356)	0.04 (inactive)
PEX13 (UniProt Q92968)	0.033 (inactive)
PSMD2 (UniProt Q13200)	-0.025 (inactive)
PPID (UniProt Q08752)	0.091 (inactive)
POLD1 (UniProt P28340)	0.018 (inactive)
PDCD2L (UniProt Q9BRP1)	0.052 (inactive)
PRKAB1 (UniProt Q9Y478)	0.022 (inactive)
PSMD7 (UniProt P51665)	-0.047 (inactive)
PYGL (UniProt P06737)	0.011 (inactive)
